Results from PubChem BioAssay AID588855 (National Center for Advancing Translational Sciences (NCATS), 2011).
The campaign covered roughly 410,000 compounds. About 5,000 (1.2%) were called active. Another 13% or so got no clear call; they are omitted. The call rests on the fitted dose curve; in most records, active means well fitted inhibition curve with a large enough effect; inconclusive means small, poorly fitted or top-dose-only effect; inactive means no such curve, though single readings can be large or run the other way. Many of the other results were omitted from the sample, so actives are more common in it than they were.

Test: qHTS for Inhibitors of TGF-b; further: nearly all actives have a fitted effect of over 65% in size
Conditions: HepG2 CAGA-GFP TGF-b/SMAD3 reporter, GFP fluorescence, 18 h, TGF-beta stimulated, 500 pg/mL final; series mostly up to 46.1 µM; activity, negative = inhibition: at the top concentration
Outline: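 Cell-based qHTS in HEPG2 carrying a CAGA-GFP Smad reporter; compounds added before 500 pg/mL final TGF-beta, 18 h incubation at 37 degrees C, GFP fluorescence quantified per cell by imaging cytometry.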
On the % scale 0 is the no-effect control and ±100 the full control effect; potency means the concentration at half of the fitted maximal effect.

activity, negative = inhibition, inactive:
Cc1oc2cc(Br)c(O)c(Br)c2c1C(=O)c1ccccc1 -23%
O=C1c2ccccc2C(=O)N1c1ccc(S(=O)(=O)N2CCOCC2)c2ccccc12 3.68%
CN(Cc1ccccc1)C(=O)CSc1nc2ccccc2[nH]1 -5.19%
O=C1CSC2(C(=O)N(Cc3ccccc3)c3ccccc32)N1c1cccc(F)c1 (stereo not given) -24.9%
O=S(=O)(Nc1ccccc1Cl)c1cccc2nsnc12 -3.12%
COc1ccccc1NC(=O)c1cc(Cl)nnc1Cl 2.59%
CC(=O)c1ccc[n+](C(C)CCC(C)[n+]2cccc(C(C)=O)c2)c1 (stereo not given) 8.48%
COc1cc(OC)cc(-c2nc3nc(C)c(CCC(=O)Nc4ccccc4)c(C)n3n2)c1 -0.887%
O=S(=O)(NCCS(=O)(=O)N1CCN(c2ccccc2)CC1)c1ccc(Cl)cc1 -2.71%
O=C(CSc1oc(-c2ccc(F)cc2)nc1S(=O)(=O)c1ccc(Br)cc1)NC1CCCCC1 11.8%
COc1ccc(N2C(=O)CSC23C(=O)N(Cc2cccc(F)c2)c2ccccc23)cc1Cl (stereo not given) 0.856%
CN(C)C(CNC(=O)c1ccc(OCc2cn3ccccc3n2)cc1)c1ccco1 (stereo not given) 9.62%
COc1ccccc1-c1ccnc2[nH]n(-c3ccccc3)c(=O)c12 12.7%
Cc1ccc2nc(/C(C#N)=C/c3ccccc3F)[nH]c2c1 -31.6%
CC(C)=CC(=O)Nc1nnc(-c2ccc(F)cc2)s1 -2.71%
COc1ccc(CCNC(=O)COC(=O)Cc2cc(OC)c(OC)c(OC)c2)cc1 -3.46%
CCN(CCCNC(=O)c1ccc(Sc2ccc(C)cc2)c(NC(C)=O)c1)c1cccc(C)c1 -2.89%
Fc1ccccc1Cc1ccc(Cl)nn1 -7.59%
O=C(Nc1nnc(SCc2c(Cl)cccc2Cl)s1)c1cccc([N+](=O)[O-])c1 -25%
CCOC(=O)c1ccc(NC(=O)CC2C(=O)N(c3cccc(OC)c3)C(=O)N2C2CCCCC2)cc1 (stereo not given) -42.9%
COc1ccc(Cn2c(=O)c3oc4ccccc4c3n(CC(=O)Nc3ccc(F)cc3F)c2=O)cc1 0.208%
COc1cc(C2c3c(oc4ccccc4c3=O)C(=O)N2c2nc(C)c(C)s2)ccc1O (stereo not given) -4.72%
CCC(=O)N1CCc2cc(S(=O)(=O)NCCC(=O)Nc3cccc(C)c3C)ccc21 3.97%
Cc1nnc(SC(C(=O)c2ccccc2)c2ccccc2)[nH]c1=O (stereo not given) 1.93%
Cc1ccc(CCNC(=O)Cn2c(-c3cccs3)cc3cc(F)ccc32)cc1 -3.68%
COc1ccc(NC(=O)CSc2nc3ncccc3[nH]2)c(OC)c1 11.2%
CCOc1ccc(OCCSc2nc3ccccc3n2CC(=O)O)cc1 6.92%
CN1CCN(c2ccc([N+](=O)[O-])c(Sc3nc4ccccc4[nH]3)c2)CC1 4.28%
Cc1nc2c(OCC(=O)C(C)(C)C)cccn2c1N(C)Cc1cccs1 -8.85%
O=C(NNC(=O)C(O)c1ccccc1)NC1CCCCC1 (stereo not given) 20.3%
COc1cc(OC)c(NC(=O)Cc2ccc(-n3c(C)nc4cccnc43)cc2)cc1Cl 0%
Cc1ccc(Cn2cnc3c(cnn3C(C)(C)C)c2=O)c(F)c1 -14.2%
CC(C)C12CN3CC(C(C)C)(CN(C1)C3c1ccc(OCc3ccccc3)cc1)C2=O (stereo not given) 0.227%
Cc1cccc(NC(=O)Cn2c(=O)n(CCC(C)C)c(=O)c3cccnc32)c1 -3.93%
O=C(Nc1cccc(F)c1)NC1CCCCCCC1 0%
Cc1ccc(-c2nc(S(=O)(=O)c3ccc(C)cc3)c(N3CCCCCC3)o2)cc1 9.54%
CCc1ccc(NC(=O)c2cc(S(=O)(=O)N3CCCC(C)C3)cn2C)cc1 (stereo not given) -6.75%
Cn1c(C(=O)Nc2cccc(C(F)(F)F)c2)cc2c(=O)n3ccccc3nc21 -8%
CCc1ccc(CNC(=O)c2cc3cc4ccc(OC)cc4nc3o2)cc1 1.92%
O=C(CSc1nc2c(c(=O)[nH]1)CN(Cc1ccc3c(c1)OCO3)CC2)Nc1cc(F)ccc1F -4.36%
C/C(=N/Nc1ccc(Cl)cc1)c1cnnc(-c2ccccc2)n1 0.78%
Cc1c(Cl)cccc1NC(=O)CCS(=O)(=O)c1ccc2c(c1)oc(=O)n2C -21.7%
Cc1cc(C)nc(SC(C)C(=O)N/N=C/c2cccs2)n1 (stereo not given) 4.28%
O=C(NC1CC(=O)N(c2ccc(F)cc2)C1)c1cccs1 (stereo not given) -3.09%
Cc1ccc(CCNC(=O)c2ccc(CS(=O)(=O)Cc3cccc(C)c3)o2)cc1 -36%
COc1cc(C(=O)N2CCN(c3ccc(Nc4ccc(C)cc4)nn3)CC2)cc(OC)c1OC -7.49%
CC(C)OCCCn1c(SCC(=O)c2ccccc2)nc2c(sc3ccccc32)c1=O -15.3%
Cc1ccc(NC(=O)c2cccnc2C(=O)Nc2ccc(C)cc2)cc1 -10.9%
Cc1ccc(NC(=O)CCNC(=O)c2ccc([N+](=O)[O-])cc2)cc1S(=O)(=O)N1CCOCC1 1.06%
COc1ccc(Nc2ncc(C(=O)Nc3cc(C)ccc3OC)c3ccccc23)cc1 -2.57%
CCOc1ccc(NC(=O)c2c(NC(=O)Cc3ccccc3)sc3c2CCC(C)C3)cc1 (stereo not given) -6.64%

Potency, active:
CCc1nc2c(OCc3ccc(Cl)cc3Cl)cccn2c1N(C)C(=O)C(C)C 12.6 µM
O=C(Nc1nnc(S(=O)(=O)N2CCCCCC2)s1)c1cccc(Br)c1 10 µM
C=C(C)C(=O)O[C@H]1C/C(C)=C\C(=O)/C=C(\C)[C@H](O)[C@@H]2OC(=O)C(=C)[C@@H]21 3.55 µM
N=C1C(c2nc3ccccc3s2)=C(O)CN1NC(=O)c1ccc([N+](=O)[O-])cc1 7.08 µM
O=C(NCCCN1CCOCC1)c1ccc2c(c1)N(Cc1cccc(F)c1)C(=O)c1ccccc1S2 11.2 µM
CC(C)S(=O)(=O)c1oc(-c2ccc(F)cc2)nc1S(=O)(=O)c1ccc(F)cc1 1.26 µM
O=C(Nc1ccccc1)Oc1cccc2cccnc12 8.91 µM
Oc1ccc(Br)cc1/C=N/Nc1ccccn1 0.562 µM
Clc1cccc(N=C2NN=C(c3ccc4c(c3)OCCO4)CS2)c1 10 µM
COc1ccc(-c2onc(C)c2C)cc1S(=O)(=O)NCC1CCN(Cc2cccc(F)c2)CC1 8.91 µM
Cc1ccc(S(=O)(=O)Nc2ccc3c(c2)C(=O)N([C@H](C)CO)C[C@@H](C)[C@@H](CN(C)C(=O)Nc2cccc4ccccc24)O3)cc1 11.2 µM
C/C(=N\Nc1ccc(Cl)nn1)c1ccccc1O 1.26 µM
Cc1c(Cl)cccc1NC(=O)C1CCCN(C(=O)c2cnn(-c3ccccc3)c2-n2cccc2)C1 (stereo not given) 12.6 µM
Cc1cccc(NC(=O)c2nc(S(=O)(=O)Cc3ccccc3)ncc2Cl)c1 3.98 µM
